Hits are enriched below; roughly 2.2% of the tested compounds scored in any of these assays.
TDP-43 yeast inh – TDP-43 toxicity inhibition in yeast. 410,000 tested, 1.8% active. Potency, µM (titrated, usually from 46.1 µM), without a hit: at the top dose growth rescue (activation), actives largely listed as activators. TDP-43 expressing yeast growth rescue, BacTiter-Glo, 24 h. AID 652104; note: % of control where 0% means no effect; nearly all actives have a fitted effect of over 50% in size
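In this qHTS, compounds that restore growth of yeast expressing TDP-43 appear as activators. Cells (OD600=0.02, galactose medium, raffinose-pregrown) are incubated with compound 24 hr at 30 deg C and growth is quantified by BacTiter-Glo.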
Mito fusion act – mitochondrial division inhibition or fusion activation; Potency, µM (titrated, usually from 46.1 µM), for the others: at the highest dose growth rescue (activation), most hits filed as activators; 320,000 tested, 0.23% active; S. cerevisiae fusion-defective mutant growth rescue, CellTiterGlo 48 h; note: % of control where 0% means no effect; nearly all actives have a fitted effect of over 45% in size
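Luminescent cell viability in 1536-well qHTS format served as the measure of rescued growth in ts fusion-mutant S. cerevisiae cultured on non-fermentable YPEG for 48 hours at 37C.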
Abeta rescue – compounds reversing amyloid beta toxicity in yeast; yeast expressing A-beta42, growth rescue, OD600, 48 h; response scale: 0% DMSO, 100% iron-clioquinol control; Potency, µM (highest dose often 46.1 µM), hits mostly activators; 410,000 tested, 0.063% active; AID 1347071; note: nearly all actives have a fitted effect of over 55% in size
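Growth rescue measured by 600 nm absorbance after 48 h yeast culture at 30 C with compound. Values normalized between DMSO and an equimolar ferric chloride plus clioquinol control.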
FUS yeast rescue – rescues growth of FUS-expressing yeast | 390,000 tested, 0.24% active | S. cerevisiae FUS-expressing, growth rescue, OD600, 24 h | Potency, µM (highest dose often 76.6 µM), usual class: activators;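 note: plate controls were DMSO vehicle for no effect and reference control for full effect; nearly all actives have a fitted effect of over 55% in size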
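S. cerevisiae expressing FUS from galactose induction served as the toxicity model. Growth after 24hr at 30C, read as absorbance at 600 nm, indicates suppression of toxicity; compounds dosed at several concentrations.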
aSyn rescue – rescues yeast growth from alpha-synuclein toxicity. Yeast expressing alpha-synuclein, growth rescue, BacTiter-Glo, 24 h. Potency, µM (series often up to 46.1 µM), for inactives: at the top dose growth rescue (activation), hits mostly activators. 370,000 tested, 0.14% active. AID 652106; note: % of control where 0% means no effect; nearly all actives have a fitted effect of over 65% in size
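Rescue of yeast growth: cells expressing toxic alpha-synuclein, induced in galactose at OD600 0.02, incubated with compound 24 h at 30 C. ATP luminescence quantified growth; inhibitors of toxicity appear as activators.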
The depositor's hits bear a star; i = inactive; u = inconclusive; x = no result shown; ! = not active in a repeat; [ ] = remark or other dose. Calls come from the whole dose curve; as a rule, active = well fitted curve in the direction sought with a large enough effect; inconclusive = small, poorly fitted or top-dose-only effect, or another doubt; inactive = no such curve, though single readings can be large; an effect the other way counts as inactive or inconclusive. Potency is the fitted concentration of half-maximal effect.

SMILES	TDP-43 yeast inh	Mito fusion act	Abeta rescue	FUS yeast rescue	aSyn rescue
CCOC(=O)C(=CNNc1ccccc1)C(=O)OCC	13µM*	-2%	i	i	u
CCCCCc1ccc(-c2cn(CCc3c[nH]c4ccccc34)nn2)cc1	13%	0%	i	i	-2%
Cc1ccc(C(=O)O/N=C(\N)c2ccc(Br)cc2)cc1	4µM*	25%	i	x	-24%
CCN(C(=O)CN(C)S(=O)(=O)c1ccc2c(c1)n(C)c(=O)c(=O)n2C)c1cccc(C)c1	6%	x	i	i	x
O=C(CSc1nnc(-c2ccc(Cl)cc2)o1)Nc1ccc(F)cc1	21%	x	i	i	x
Cc1ccccc1Cc1c(C)nc2nc(SCC(=O)NCCc3ccc(Cl)cc3)nn2c1C	32µM*	x	i	i	x
COc1ccc(NC(C)(C)c2nnnn2-c2c(C)cccc2C)cc1	13µM*	14%	i	i	11%
CCCC(C)NC(=O)c1ccc(OCc2ccc(Cl)cc2)c(OC)c1 (stereo not drawn)	22µM*	10%	i	i	0%
CCN(C(=O)CSc1nc2ccccc2n1CC(=O)Nc1cccc(C#N)c1)c1ccccc1	0%	x	i	u	x
CCN(C(=O)CSc1nc2ncccc2[nH]1)c1ccc(C(C)C)cc1	u	x	i	i	x
CC(=O)c1ccc(NS(=O)(=O)c2cnc(N)nc2)cc1	8%	x	i	i	x
COc1ccc(NC(=O)CSc2nc(N)c3cc4c(nc3n2)CCCC4)c(OC)c1	-32%	-2%	i	32µM*	4%
CCOc1cc2sc(N3CCC(C(=O)Nc4ccc(C)cc4)CC3)nc2cc1Br	-5%	x	i	i	0%
N#Cc1sc(NCc2ccccc2)nc1Cl	8%	-4%	i	i	11%
O=C(c1ccc(-c2cccc([N+](=O)[O-])c2)o1)N1CCN(c2ccc([N+](=O)[O-])cc2)CC1	-8%	2%	i	i	1%
CCN(CC)/[N+]([O-])=N/Oc1ccc([N+](=O)[O-])cc1[N+](=O)[O-]	x	x	x	x	-73%
COc1ccc2oc(=O)c(-c3csc(Nc4ccc(O)cc4)n3)cc2c1	2%	16µM*	i	u	-1%
CCOc1cc(C)c(C(C)C)cc1S(=O)(=O)N1CCOCC1	23%	0%	i	i	3%
CCCC12CN3CC(CCC)(CN(C1)C3c1ccc(OC(C)C)cc1)C2=O (stereo not drawn)	6%	x	i	i	x
CCOC(=O)Nc1nc(-c2ccc(Cl)cc2Cl)cs1	11µM*	12%	i	x	-37%
COc1cc2nc(N3CCCCC3)nc(NC3CCN(C)CC3)c2cc1OC	x	x	x	x	-1%
CC(C)C[C@@H]1COc2cc(Br)ccc2S(=O)(=O)N1Cc1cn(CCC2OCCO2)nn1	x	x	x	i	x
C[N+](C)(C)c1ccc(/C=C/c2ccnc3ccccc23)cc1	x	x	x	x	-38%
COc1ccc(/C=N/NC(=O)c2cccnc2)cc1CSc1nc2ccccc2s1	13µM*	24%	i	x	0%
Cc1ccc(/C=C(\NC(=O)c2ccc(C)cc2)c2nc(=S)[nH][nH]2)cc1	20µM*	5%	i	i	28%
SMILES	TDP-43 yeast inh	Mito fusion act	Abeta rescue	FUS yeast rescue	aSyn rescue
Cc1cccc(NC(=O)C2(C)Cc3ccccc3C(=O)O2)c1 (stereo not drawn)	22%	x	i	i	u
COc1ccc(S(=O)(=O)NCCc2sc(-c3ccccc3)nc2C)cc1F	22µM*	x	i	i	5%
CCNC(=S)N1CCN(c2ccc([N+](=O)[O-])cc2)CC1	5%	-1%	i	i	-3%
COc1cccc(NC(=O)Nc2ccccc2SC)c1	20µM*	-1%	i	i	-9%
O=C(NCc1ccncc1)c1ccccc1Nc1ccc(SC(F)F)cc1	u	-1%	i	i	23%
O=C(CC1(O)C(=O)N(CCc2ccccc2)c2ccc(Br)cc21)c1ccccc1 (stereo not drawn)	32µM*	x	i	i	-13%
Nc1nc2c(nc(N3CCOCC3)n2COCCO)c(=O)[nH]1	x	x	x	x	0%
COc1ccc(-c2nc(CNS(=O)(=O)c3ccc(C)cc3)cs2)cc1	3%	x	i	i	x
CCc1ccc(-c2nc3ccc(Br)cc3c(C(=O)O)c2C)s1	35µM*	18%	i	i	-36%
Cc1ccc(C)n1-n1cnc2sc3c(c2c1=O)CCC3	21%	8%	i	i	8%
CNc1cnc(-c2ccc(C(=O)N3CCOCC3)cc2)cn1	21%	x	i	i	2%
Cc1c(Cl)cccc1NC(=O)C(C)n1nnc2sc3c(c2c1=O)CCCC3 (stereo not drawn)	16%	x	i	i	x
O=C(CSc1ccccc1)Nc1ccc(N2CCN(c3ccccc3)CC2)c(F)c1	11%	0%	i	i	0%
O=C1C(=O)c2c(ccc3ccccc23)-c2ccccc21	2µM*	x	i	i	-27%
Cc1ccc(S(=O)(=O)N2CCN(c3ncnc4sccc34)CC2)cc1C	11µM*	18%	i	i	7%
COc1ccccc1N1CCN(C(=O)c2cc3c(s2)-c2ccccc2OC3)CC1	11µM*!	6%	i	u	3%
COc1ccc(C(=O)Nc2ccccc2N2CCCCC2)cc1[N+](=O)[O-]	18µM*	28%	i	i	-3%
O=C1OC(/C(=C\Nc2ccc(F)cc2F)[N+](=O)[O-])c2ccccc21 (stereo not drawn)	u	20%	i	i	18µM*
CNC(=S)Nc1ccc(C23CC4CC(CC(C4)C2)C3)cc1	-6%[0.397 µM]	11%	7.1µM*	i	-7%
COC(=O)[C@]12C[C@H](CC(=O)NCCc3ccccc3OC)C(=O)N(Cc3cccc4ccccc34)C1=C[C@H](C(C)(C)C)O[C@@H]2C	x	x	x	14µM*	x
COc1ccc(CN(CCN2CCOCC2)C(=O)c2cc(F)ccc2C)cc1OC	x	x	x	i	x
Cc1[nH]nc2c1-c1nc3ccccc3nc1C(C)(C)C2	22µM*	-1%	i	i	0%
Cc1ccc(S(=O)(=O)c2c(N)n(/N=C/c3ccco3)c3nc4ccccc4nc23)cc1	14µM*	27%	i	i	1%
CCOc1ccc(NC(=O)C2CCN(S(=O)(=O)c3ccc4c(c3)oc(=O)n4C)CC2)cc1	-12%	x	i	i	x
Cc1cccc(-c2noc(-c3ccccc3OCC(=O)Nc3ccc([N+](=O)[O-])cc3)n2)c1	5%	x	i	i	x
COc1ccc(-n2nc(C(=O)NCC(=O)N3CC(C)CC(C)C3)c3ccccc3c2=O)cc1 (stereo not drawn)	14µM*	3%	i	i	4%
CCCCNc1c(-c2ccc(SC3CCCCC3)cc2)nc2cnccn12	22µM*	x	i	u	-54%
